According to the supplement of paper PMC6555819:

Assays:
Assay in all cases: PBM binding z-score (relative to random genomic background probes); higher = stronger binding; sequences stand for … in GC…GCGATTGACAGCGTAGAATGAAGG
[1] = tested on: FXR:RXRa (NR concentration 270 nM, RXRa partner concentration 90 nM)
How it was run: (§1)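 Regression normalization was applied to scanned fluorescence from custom Agilent 4×180K protein-binding microarrays. Before scanning, arrays were incubated 1 h with ligand-free nuclear receptor dimers, and binding was detected with antibodies against each partner (one per run). Binding z-scores use the random background probes as reference.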

[2] = tested on: LXRa:RXRa (NR concentration 270 nM, RXRa partner concentration 90 nM)
How it was run: as §1

[3] = tested on: LXRa homodimer (NR concentration 270 nM)
How it was run: as §1

[4] = tested on: LXRb:RXRa (NR concentration 270 nM, RXRa partner concentration 90 nM)
How it was run: as §1

[5] = tested on: LXRb homodimer (NR concentration 270 nM)
How it was run: as §1

[6] = tested on: PPARa:RXRa (NR concentration 270 nM, RXRa partner concentration 90 nM)
How it was run: as §1

[7] = tested on: PPARg:RXRa (NR concentration 180 nM, RXRa partner concentration 90 nM)
How it was run: as §1

[8] = tested on: PPARg:RXRa 270nM:90nM, anti-RXR (NR concentration 270 nM, RXRa partner concentration 90 nM)
How it was run: as §1

[9] = tested on: PPARg:RXRa 30nM:10nM, anti-RXR (NR concentration 30 nM, RXRa partner concentration 10 nM)
How it was run: as §1

[10] = tested on: PPARg:RXRa 90nM:30nM, anti-RXR (NR concentration 90 nM, RXRa partner concentration 30 nM)
How it was run: as §1

[11] = tested on: PPARg:RXRa DBDmut IVT, anti-RXR (DBD mutation: RXRa K156A/R161A, NR concentration 270 nM, RXRa partner concentration 90 nM)
How it was run: as §1

[12] = tested on: PPARg:RXRa IVT, anti-PPARg (NR concentration 270 nM, RXRa partner concentration 90 nM)
How it was run: as §1

[13] = tested on: PPARg DBDmut:RXRa IVT, anti-PPARg (DBD mutation: PPARg1 K132A/R137A, NR concentration 270 nM, RXRa partner concentration 90 nM)
How it was run: as §1

[14] = tested on: PPARg DBDmut IVT, anti-PPARg (DBD mutation: PPARg1 K132A/R137A, NR concentration 270 nM)
How it was run: as §1

[15] = tested on: PPARg homodimer (NR concentration 180 nM)
How it was run: as §1

[16] = tested on: PXR:RXRa (NR concentration 270 nM, RXRa partner concentration 90 nM)
How it was run: as §1

[17] = tested on: PXR homodimer (NR concentration 270 nM)
How it was run: as §1

[18] = tested on: RARa:RXR (NR concentration 270 nM, RXRa partner concentration 90 nM)
How it was run: as §1

[19] = tested on: RARa homodimer (NR concentration 270 nM)
How it was run: as §1

[20] = tested on: RARb:RXRa (NR concentration 270 nM, RXRa partner concentration 90 nM)
How it was run: as §1

GCGACTGGGGCATCAGCAGGTTCCCATAACTTAA was tested, and the PBM binding z-score [1] was -0.761, the PBM binding z-score [2] was -0.491 and the PBM binding z-score [3] was -0.648. For the same sequence, the PBM binding z-score [4] was 0.0504, the PBM binding z-score [5] was -1.52 and the PBM binding z-score [6] was 0.27. For the same sequence, the PBM binding z-score [7] was 0.29, the PBM binding z-score [8] was 0.35 and the PBM binding z-score [9] was -0.948. The PBM binding z-score [10] was -0.176, the PBM binding z-score [11] was 3.91 and the PBM binding z-score [12] was 2.88. For the same sequence, the PBM binding z-score [13] was -0.996, the PBM binding z-score [14] was -0.982 and the PBM binding z-score [15] was -0.276. It also gave a PBM binding z-score [16] of -0.549, a PBM binding z-score [17] of -0.571 and a PBM binding z-score [18] of -0.272. For the same sequence, the PBM binding z-score [19] was -0.565 and the PBM binding z-score [20] was 0.421.
With ATCGAAAGGTCGAGGCGAGTATAGAGAAAGGGAA the PBM binding z-score [1] was 3.71, the PBM binding z-score [2] was 3.01 and the PBM binding z-score [3] was -0.542. The PBM binding z-score [4] was 2.24, the PBM binding z-score [5] was 0.308 and the PBM binding z-score [6] was 4.47. For the same sequence, the PBM binding z-score [7] was 2.71, the PBM binding z-score [8] was 2.86 and the PBM binding z-score [9] was 0.749. It also gave a PBM binding z-score [10] of 1.52, a PBM binding z-score [11] of 0.108 and a PBM binding z-score [12] of 1.14. For the same sequence, the PBM binding z-score [13] was 0.481, the PBM binding z-score [14] was 0.208 and the PBM binding z-score [15] was 0.98. It also gave a PBM binding z-score [16] of 2.11, a PBM binding z-score [17] of 0.0659 and a PBM binding z-score [18] of 2.71. It also gave a PBM binding z-score [19] of 0.203 and a PBM binding z-score [20] of 3.86.
For CGAACTAGGTCATCCAGGACAGTGAATACATTGA, the PBM binding z-score [1] was 4.28, the PBM binding z-score [2] was 2.79 and the PBM binding z-score [3] was 0.603. The PBM binding z-score [4] was 2.04, the PBM binding z-score [5] was 0.134 and the PBM binding z-score [6] was 4.91. It also gave a PBM binding z-score [7] of 7.69, a PBM binding z-score [8] of 6.5 and a PBM binding z-score [9] of 4.15. The PBM binding z-score [10] was 6.05, the PBM binding z-score [11] was 8.1 and the PBM binding z-score [12] was 8.47. The PBM binding z-score [13] was 3.54, the PBM binding z-score [14] was 2.16 and the PBM binding z-score [15] was 1.36. It also gave a PBM binding z-score [16] of 2.06, a PBM binding z-score [17] of 1.61 and a PBM binding z-score [18] of 2.38. For the same sequence, the PBM binding z-score [19] was 0.896 and the PBM binding z-score [20] was 3.91.
GCTGTTAGGTCAACTGATGGTCAGCTAAAGCTCG was tested, and the PBM binding z-score [1] was 4.8, the PBM binding z-score [2] was 3.67 and the PBM binding z-score [3] was 0.551. The PBM binding z-score [4] was 2.5, the PBM binding z-score [5] was 1.02 and the PBM binding z-score [6] was 3.78. The PBM binding z-score [7] was 2, the PBM binding z-score [8] was 2.74 and the PBM binding z-score [9] was 0.501. It also gave a PBM binding z-score [10] of 1.61, a PBM binding z-score [11] of 4.04 and a PBM binding z-score [12] of 2.94. The PBM binding z-score [13] was 0.716, the PBM binding z-score [14] was 0.227 and the PBM binding z-score [15] was 3.51. For the same sequence, the PBM binding z-score [16] was 2.32, the PBM binding z-score [17] was -0.291 and the PBM binding z-score [18] was 3.69. It also gave a PBM binding z-score [19] of 0.121 and a PBM binding z-score [20] of 4.4.
